Our source for the Potency and outcome values is PubChem BioAssay (Tox21).

“And” between values parts separate entries of the source, which are not always exact repeats. Equal values may be shown once. Results filed as inconclusive are left out. Some compounds were tested as several samples or in several runs, with calls that do not always agree. The source made the active and inactive calls. Unless noted, the call rests on the fitted dose curve; in most records, active means well fitted curve in the direction sought with a large enough effect in the repeat runs; inconclusive means weak or mixed curves; inactive means no such curve, though single readings can be large; an effect the other way counts as inactive or inconclusive.

The nature of assay [1]: A CellTox Green Cytotoxicity Assay to monitor cytotoxicity in HepG2 cells - 8 hour (AID 1224890). Further: nearly all actives have a fitted effect of over 45% in size. Further: potency means the concentration at half of the fitted maximal effect. Put shortly: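 Real-time, homogeneous cytotoxicity readout: dead-cell DNA staining by CellTox Green in HepG2 monolayers, fluorescence measured at timed intervals up to 40 h of continuous compound exposure.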
Assay [2] is described as follows: qHTS assay to identify small molecule antagonists of the estrogen receptor alpha (ER-alpha) signaling pathway using the BG1 cell line in the presence of 0.1 nM 17-beta-estradiol - cell viability counter screen (AID 1259241). Further: nearly all actives have a fitted effect of over 40% in size. In outline: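 Measures cytotoxicity alongside the ER-alpha antagonist readout: VM7Luc4E2 cells, charcoal-stripped serum, 0.1 nM 17beta-estradiol final, 22 hr compound incubation at 37C, CellTiter-Fluor fluorescence.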

Assay [3] is described as follows: qHTS assay to identify small molecule antagonists of the androgen receptor (AR) signaling pathway using the MDA cell line in the presence of 0.5 nM R1881 - cell viability counter screen (AID 1259242). Further: nearly all actives have a fitted effect of over 45% in size. Further: potency means the concentration at half of the fitted maximal effect. In outline:
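Cytotoxicity toward MDA-kb2 cells is measured by CellTiter-Fluor live-cell protease fluorescence after 16 hr compound exposure at 37C in the presence of 0.5 nM R1881 stimulator.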

The target in assay [4] is Estrogen receptor (Homo sapiens) (UniProt P03372). As to the kind of experiment: qHTS assay to identify small molecule antagonists of the estrogen receptor alpha (ER-alpha) signaling pathway using the BG1 cell line in the presence of 0.1 nM 17-beta-estradiol (AID 1259244). Further: nearly all actives have a fitted effect of over 50% in size. Further: potency means the concentration at half of the fitted maximal effect. Put shortly:
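After 5 days in hormone-depleted medium (charcoal-stripped serum, no phenol red), VM7Luc4E2 cells were seeded, incubated 24 h, then co-treated with compound and 0.1 nM (final) estradiol for 22 h before luminescence detection.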

Assay [5] is described as follows: qHTS assay to identify small molecule phospholipidosis (PLD) inducers (AID 1259344; active means well fitted curve in the direction sought with a large enough effect; an effect the other way counts as inactive or inconclusive; further: potency means the concentration at half of the fitted maximal effect). Put shortly:
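Fluorescent phospholipid staining (LipidTOX Red) measured by automated microscopy in fixed HepG2 cells after 24 h treatment; nuclei counterstained with Hoechst 33342; amiodarone as reference inducer.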

Assay [6] can be described thus: qHTS assay to identify small molecule HDAC inhibitors (AID 1259364). Further: top concentration of the series differs between compounds; nearly all actives have a fitted effect of over 45% in size. Put shortly:
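Homogeneous cell-based luminescent assay of endogenous class I/II HDAC activity; HCT-116 cells, 2 h compound exposure, 30 min HDAC-Glo development at RT.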

Assay [7] in a line: qHTS assay to identify small molecule HDAC inhibitors - cell viability counter screen (AID 1259365). Further: series mostly up to about 92 µM; nearly all actives have a fitted effect of over 50% in size. In outline: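 Following a 2hr exposure of overnight-plated wild-type HCT-116 cells to DMSO-delivered compounds, CellTiter-Glo was added and luminescence recorded after 30min at room temperature.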
Assay [8] can be described thus: qHTS assay to identify small molecule agonists of the sonic hedgehog signaling (Shh) pathway - cell viability counter screen (AID 1259366). Further: nearly all actives have a fitted effect of over 50% in size. Further: potency means the concentration at half of the fitted maximal effect. Put shortly:
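After a 4hr attachment at 37C, NIH/3T3 cells bearing an integrated Gli1-driven luciferase reporter were dosed with compounds. Treatment lasted 24hr, with the final hour including CellTiter-Fluor for a fluorescence viability measurement.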

Assay [9] is described as follows: qHTS assay to identify small molecule antagonists of the sonic hedgehog signaling (Shh) pathway - cell viability counter screen (AID 1259367). Further: nearly all actives have a fitted effect of over 55% in size. Further: potency means the concentration at half of the fitted maximal effect. Put shortly:
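Using CellTiter-Fluor, viability of Gli1-Luc reporter 3T3 cells is read by fluorescence in the wells used for the Shh luciferase assay. Treatment lasts 23 hr with conditioned medium, then reagent 1 hr at 37C.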

Assay [10] concerns the target Androgen receptor (Homo sapiens) (UniProt P10275). As to the kind of experiment: qHTS assay to identify small molecule antagonists of the androgen receptor (AR) signaling pathway using the MDA cell line in the presence of 0.5 nM R1881 (AID 1259243). Further: nearly all actives have a fitted effect of over 50% in size. Further: potency means the concentration at half of the fitted maximal effect. In outline:
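Steps: seed MDA-kb2 cells, incubate 5 hr at 37C; pin-transfer compounds in DMSO; add R1881 to 0.5 nM final; incubate 16 hr; add ONE-Glo, wait 30 min at room temperature; read luminescence.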

Sequence of Androgen receptor (Homo sapiens) (P10275 whole entry, looked up): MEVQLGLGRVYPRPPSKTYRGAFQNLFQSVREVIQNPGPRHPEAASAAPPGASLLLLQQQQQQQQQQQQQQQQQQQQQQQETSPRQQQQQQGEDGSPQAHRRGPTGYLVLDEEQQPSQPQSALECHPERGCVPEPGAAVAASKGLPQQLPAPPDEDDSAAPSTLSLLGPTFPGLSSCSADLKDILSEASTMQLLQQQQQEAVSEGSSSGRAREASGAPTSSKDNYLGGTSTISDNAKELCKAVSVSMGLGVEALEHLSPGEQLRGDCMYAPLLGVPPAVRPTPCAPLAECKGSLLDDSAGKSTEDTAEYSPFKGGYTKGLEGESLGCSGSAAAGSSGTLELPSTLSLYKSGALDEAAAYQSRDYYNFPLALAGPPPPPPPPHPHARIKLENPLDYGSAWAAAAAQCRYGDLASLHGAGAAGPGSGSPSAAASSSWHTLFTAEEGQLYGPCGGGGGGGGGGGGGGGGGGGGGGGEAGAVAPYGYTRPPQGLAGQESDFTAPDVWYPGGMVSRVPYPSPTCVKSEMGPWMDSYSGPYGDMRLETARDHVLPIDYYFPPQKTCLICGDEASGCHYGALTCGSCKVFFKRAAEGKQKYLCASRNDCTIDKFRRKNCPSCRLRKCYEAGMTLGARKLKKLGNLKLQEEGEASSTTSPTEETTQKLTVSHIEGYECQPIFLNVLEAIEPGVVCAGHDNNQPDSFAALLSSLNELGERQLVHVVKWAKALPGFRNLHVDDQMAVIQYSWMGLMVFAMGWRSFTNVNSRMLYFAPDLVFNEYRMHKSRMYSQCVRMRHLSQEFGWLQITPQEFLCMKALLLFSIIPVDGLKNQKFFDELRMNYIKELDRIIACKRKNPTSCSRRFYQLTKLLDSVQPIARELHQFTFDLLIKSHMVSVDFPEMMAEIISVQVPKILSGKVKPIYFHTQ
Sequence of Estrogen receptor (Homo sapiens) (P03372 whole entry, looked up): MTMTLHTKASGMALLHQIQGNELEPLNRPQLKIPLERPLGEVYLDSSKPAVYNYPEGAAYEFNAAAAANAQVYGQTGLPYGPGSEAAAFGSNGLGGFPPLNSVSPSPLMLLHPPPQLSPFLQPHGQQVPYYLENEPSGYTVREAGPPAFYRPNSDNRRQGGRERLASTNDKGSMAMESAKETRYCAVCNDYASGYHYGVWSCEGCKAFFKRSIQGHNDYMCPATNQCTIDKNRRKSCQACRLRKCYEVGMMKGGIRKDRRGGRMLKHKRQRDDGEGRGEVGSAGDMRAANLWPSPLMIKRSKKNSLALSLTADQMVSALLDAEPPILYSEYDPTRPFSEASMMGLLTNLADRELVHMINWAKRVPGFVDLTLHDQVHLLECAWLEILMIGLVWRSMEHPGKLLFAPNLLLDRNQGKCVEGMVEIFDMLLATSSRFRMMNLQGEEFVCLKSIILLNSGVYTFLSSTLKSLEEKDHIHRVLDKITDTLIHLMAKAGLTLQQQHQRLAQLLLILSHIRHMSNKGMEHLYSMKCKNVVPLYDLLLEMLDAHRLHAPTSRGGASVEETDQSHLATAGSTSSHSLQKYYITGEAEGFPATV

With `Oc1ccc(O)cc1`, the Potency result in assay [1], in [2], in assay [3], in [4], in assay [5] and in [6] was “inactive” each time. The outcome in assay [7] was inactive. Besides, the Potency in assay [8] was 10.8 µM (active) and 24.3 µM (active) and 26.6 µM (active); in assay [9], 30.5 µM (active) and 54.5 µM (active).
In the case of `Cc1ccc(C)c(O)c1C`, the Potency entry in [1], in assay [2], in assay [3], in assay [10], in assay [4] and in assay [6] was “inactive” throughout. The Potency result in assay [9] was “inactive”. In assay [7], the compound was classed as inactive.
As for `Cc1c(C(N)=O)cc([N+](=O)[O-])cc1[N+](=O)[O-]`, the Potency entry in assay [1], in assay [2], in assay [3], in assay [4], in assay [5] and in assay [6] was “inactive” throughout. For the same compound, the Potency result in assay [8] and in [9] was “inactive” throughout. The compound was classed as inactive in assay [7].
On to `C[C@]12CCC(=O)C=C1CC[C@@H]1[C@@H]2C(=O)C[C@@]2(C)[C@H]1CC[C@]2(O)C(=O)CO`, for which the Potency result in [1], in [2], in [3], in [4], in [5] and in assay [6] was “inactive” in each case. The Potency entry in assay [9] is “inactive”. Moreover, the compound was called inactive in assay [7].
On to `O=C(COc1ccc(Cl)cc1)N1CCN(Cc2ccc3c(c2)OCO3)CC1`, for which the Potency result in [1], in assay [2], in assay [3], in assay [5], in [6] and in assay [9] was “inactive” throughout. Besides, the Potency in assay [4] is 48.6 µM (active) and 29.8 µM (active). In [7], the result was inactive.
As to `COc1cc([C@@H]2c3cc4c(cc3[C@H](O)[C@H]3COC(=O)[C@H]23)OCO4)cc(OC)c1OC`, the Potency result in [1], in assay [2], in assay [3], in assay [10], in assay [6] and in [8] was “inactive” in each case. Further, in assay [7], the call was inactive. For the same compound, the Potency in [9] is 106 nM (active).
On to `CN(C)CCN(Cc1cccs1)c1ccccn1`, for which the Potency result in assay [1], in [2], in assay [3], in [4], in assay [5] and in [6] was “inactive” in each case. Besides, the Potency entry in assay [9] was “inactive”. Moreover, in [7], the compound was called inactive.
Regarding `C[C@]12CC[C@H]3[C@@H](CCC4=CC(=O)CC[C@@]43C)[C@@H]1CC[C@@H]2C(=O)CO`, the Potency entry in assay [1], in assay [2], in [3], in assay [4], in assay [5] and in [6] was “inactive” throughout. The Potency entry in assay [8] and in [9] was “inactive” throughout. Also, the outcome in [7] was inactive.
`C=C(C)C(=O)OCCOC(=O)C(=C)C`: the Potency result in [1], in [2], in [3], in assay [10], in assay [4] and in assay [6] was “inactive” in each case. The Potency result in assay [8] and in assay [9] was “inactive” in each case. For the same compound, the compound was classed as inactive in [7].
In the case of `CC(C(=O)O)c1cccc(C(=O)c2ccccc2)c1` (stereo not given), the Potency entry in assay [1], in assay [2], in assay [3], in assay [4], in assay [5] and in [6] was “inactive” throughout. The Potency entry in assay [8] and in [9] was “inactive” throughout. In addition, in assay [7], the compound was called inactive.
Consider `CN1C(C(=O)Nc2ccccn2)=C(O)c2ccccc2S1(=O)=O`, for which the Potency result in [1], in assay [2], in assay [3], in [4], in assay [5] and in assay [6] was “inactive” each time. For the same compound, the Potency entry in assay [8] and in assay [9] was “inactive” throughout. Besides, the compound was called inactive in assay [7].
As for `O=C(Nc1ccc(Cl)cc1)Nc1ccc(Cl)c(Cl)c1`, the Potency result in assay [1], in [2], in assay [5], in [6] and in assay [9] was “inactive” in each case. For the same compound, the Potency is 21.7 µM (active) and 23.7 µM (active) in [3]; 17.1 µM (active) and 13.7 µM (active) and 13.3 µM (active) in [10]; 21.6 µM (active) and 12.2 µM (active) and 16.8 µM (active) in assay [4]. Besides, in assay [7], the compound was called inactive.
Turning to `CNCCCC12CCC(c3ccccc31)c1ccccc12`, the Potency entry in assay [1], in [2] and in assay [6] was “inactive” each time. Also, the Potency was 54.5 µM (active) and inactive in assay [3]; 61.1 µM (active) and inactive in [4]; 7.94 µM (active) in [5]; 30.6 µM (active) in [8]; 54.5 µM (active) and inactive in assay [9]. Also, the outcome in [7] was inactive.
On to `CCOCCOCCO`, for which the Potency result in assay [1], in assay [2], in assay [3], in assay [10], in assay [6] and in [8] was “inactive” throughout. Moreover, in [9], the Potency result is “inactive”. The outcome in assay [7] was inactive.
For the compound `O=C(/C=C/c1ccccc1)OCc1ccccc1`, the Potency entry in [1], in assay [2], in assay [3], in [4], in assay [5] and in assay [6] was “inactive” each time. The Potency result in assay [8] and in assay [9] was “inactive” throughout. In addition, the compound was classed as inactive in assay [7].
Consider `Nc1ncn([C@@H]2O[C@H](CO)[C@@H](O)[C@H]2O)c(=O)n1`, for which the Potency result in [1], in assay [2], in assay [3], in assay [4], in assay [5] and in assay [6] was “inactive” each time. Besides, the Potency entry in [8] is “inactive”. Further, the Potency in assay [10] is 4.33 µM (active) and 3.76 µM (active). Also, in assay [7], the compound was classed as inactive.
In the case of `c1ccc2c(c1)c1cccc3ccc4cccc2c4c31`, the Potency entry in assay [1], in assay [2], in assay [3], in assay [10], in assay [4] and in [6] was “inactive” each time. The Potency entry in assay [8] and in assay [9] was “inactive” each time. Further, the call in [7] was inactive.
Turning to `CC(=O)CC/C=C(\C)CCC=C(C)C`, the Potency entry in [1], in assay [2], in [3], in assay [4], in [6] and in assay [9] was “inactive” each time. For the same compound, the call in assay [7] was inactive.
Take `COC(=O)CCC(=O)OC`: the Potency entry in [1], in assay [2], in assay [3], in [4], in assay [6] and in [8] was “inactive” in each case. Further, the Potency entry in [9] is “inactive”. For the same compound, the compound was called inactive in [7].
Consider `c1ccc2c(c1)Oc1ccccc1S2`, for which the Potency result in assay [1], in assay [2], in assay [3], in assay [4], in assay [6] and in assay [8] was “inactive” throughout. Moreover, the Potency result in assay [9] is “inactive”. The call in assay [7] was inactive.
As to `CCC(C)CO` (stereo not given), the Potency result in assay [1] is “inactive and 49 µM (active)”. Besides, the Potency result in assay [2], in assay [3], in assay [4], in assay [6] and in assay [9] was “inactive” throughout. Further, the compound was called inactive in assay [7].
Take `CCCCCCCCCCCO`: the Potency entry in assay [1], in [2], in assay [3], in assay [4], in assay [6] and in assay [8] was “inactive” throughout. Also, in [9], the Potency entry is “inactive”. For the same compound, the compound was classed as inactive in assay [7].
As for `CC(CCC(=O)O)(c1ccc(O)cc1)c1ccc(O)cc1`, the Potency result in [1], in assay [2], in assay [3], in assay [4], in assay [6] and in assay [8] was “inactive” throughout. Besides, the Potency result in [9] was “inactive”. The compound was called inactive in assay [7].
In the case of `c1cc(N(CC2CO2)CC2CO2)ccc1OCC1CO1` (stereo not given), the Potency entry in assay [1], in assay [2], in assay [3], in assay [4] and in [6] was “inactive” each time. In assay [7], the compound was called inactive. Moreover, the Potency in assay [9] is 27300 nM (active).
